For 16 compounds, growth inhibition results are on record in PubChem BioAssay (NCI).

The nature of assay [1]: NCI Yeast Anticancer Drug Screen. Data for the mec2-1 strain (AID 157). Particulars: S. cerevisiae mec2-1 strain, stronger effect = higher value. Put shortly:
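Test agents were screened against the mec2-1 yeast strain, with defined DNA repair or cell cycle alteration. Growth was scored as inhibition against vehicle-only controls.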

Assay [2] in a line: NCI Yeast Anticancer Drug Screen. Data for the sgs1 mgt1 strain (AID 161).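 Note: 0% = growth of cultures given vehicle only.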 The conditions noted are these: S. cerevisiae sgs1 mgt1 strain, stronger effect = higher value. An outline of the steps:
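Read-out: growth inhibition vs vehicle controls. Cells: mutant yeast strain deficient in DNA damage repair.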

Assay [3] in a line: NCI Yeast Anticancer Drug Screen. Data for the cln2 rad14 strain (AID 165).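 Note: 0% = growth equal to vehicle treated cultures.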 Particulars: S. cerevisiae cln2 rad14 strain, stronger effect = higher value. An outline of the steps: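 Growth of compound-exposed yeast (cln2 rad14 genotype) measured and expressed as inhibition relative to vehicle.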
Assay [4] is described as follows: NCI Yeast Anticancer Drug Screen. Data for the bub3 strain (AID 167). Particulars: S. cerevisiae bub3 mutant strain, stronger effect = higher value. Put shortly:
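Mutant yeast screening strain plus compound; vehicle-treated cultures serve as the 0% inhibition reference.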

A short description of assay [5]: NCI Yeast Anticancer Drug Screen. Data for the mlh1 rad18 strain (AID 175). Particulars: S. cerevisiae mlh1 rad18 strain growth inhibition, stronger effect = higher value. An outline of the steps:
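In this whole-cell yeast screen, a strain with altered DNA damage repair is challenged with compound, and its growth is measured against matched vehicle-treated controls.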

Assay [6] is described as follows: NCI Yeast Anticancer Drug Screen. Data for the rad50 strain (AID 155).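 Note: 0% = growth of vehicle-only cultures of the same strain.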 The conditions noted are these: S. cerevisiae rad50 strain growth inhibition; at 50.0 µM; stronger effect = higher value. An outline of the steps:
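Vehicle-treated cultures provide the reference for the growth inhibition reported for compound-exposed, repair-deficient yeast.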

[7] abbreviates: at 5.0 µM (retest, dose inferred, filed as 0.5).
[8] abbreviates: at 50.0 µM (retest, dose inferred, filed as 5.0).

Where “and” joins values, the source holds several entries; their conditions need not be identical. Equal entries are not always repeated. Compounds without any hit were thinned out: in the full panel of roughly 79,000, 15% have a hit. The source holds several records for some structures; these can differ, active in one and inactive in another. Calls of active or inactive are those of the source. Cut-off read from the data, not from the text of the source: active = growth inhibition above about 70%; inactive = the rest.

`OC(CSc1ccccc1)CN1CCN(c2ccc(Cl)cc2)CC1` (stereo unspecified): the growth inhibition in assay [1] (setting [7]) was 5% (inactive); in assay [1] (setting [8]) it was 43% (inactive); in assay [1] (at 50.0 µM) it was 25.5% (inactive); in assay [2] (setting [7]), 6% (inactive); in assay [2] (setting [8]) it was 90% (active); in assay [2] (at 50.0 µM) it was 79% (active). For the same compound, the growth inhibition was 9% (inactive) in assay [3] (setting [7]); 62% (inactive) in assay [3] (setting [8]); 15.6% (inactive) in assay [3] (at 50.0 µM); 7% (inactive) in assay [4] (setting [7]); 76% (active) in assay [4] (setting [8]); 80.8% (active) in assay [4] (at 50.0 µM). The results for the growth inhibition in assay [5] (setting [7]), in assay [5] (setting [8]) and in assay [5] (at 50.0 µM) were 4% (inactive), 73% (active) and 59.5% (inactive), respectively.

As to `COC1C(C)OCOC2COCOC21` (stereo unspecified), the growth inhibition in assay [6] is 17.4% (inactive) and -6.3% (inactive); in assay [1] (at 50.0 µM) it was 2.2% (inactive) and -13.2% (inactive); in assay [2] (at 50.0 µM), 4.15% (inactive) and -8.6% (inactive); in assay [4] (at 50.0 µM), 9.05% (inactive) and -3.8% (inactive); in assay [5] (at 50.0 µM), 7.4% (inactive) and -0.45% (inactive).

`Cc1cccc2c(N)c3ccccc3nc12`: the growth inhibition is 3% (inactive) in assay [1] (setting [7]); 13% (inactive) in assay [1] (setting [8]); 43.3% (inactive) in assay [1] (at 50.0 µM); 1% (inactive) in assay [2] (setting [7]); 7% (inactive) in assay [2] (setting [8]); 73.7% (active) in assay [2] (at 50.0 µM). Moreover, the growth inhibition in assay [3] (setting [7]) was 6% (inactive); in assay [3] (setting [8]), 15% (inactive); in assay [3] (at 50.0 µM) it was 45.6% (inactive); in assay [4] (setting [7]) it was 0% (inactive); in assay [4] (setting [8]) it was -9% (inactive); in assay [4] (at 50.0 µM), 45% (inactive). The values for the growth inhibition in assay [5] (setting [7]), in assay [5] (setting [8]) and in assay [5] (at 50.0 µM) were 6% (inactive), 24% (inactive) and 67.8% (inactive), respectively.

As to `COC(=O)/C(Cc1cccc(OC(C)=O)c1C(=O)OC)=N/O`, the growth inhibition in assay [6] was -8.8% (inactive) and 2.95% (inactive); in assay [1] (at 50.0 µM), 16.2% (inactive) and 12.4% (inactive); in assay [3] (at 50.0 µM) it was -10.5% (inactive) and -99.8% (inactive); in assay [4] (at 50.0 µM), -8.75% (inactive) and 12.7% (inactive); in assay [5] (at 50.0 µM), -13.2% (inactive) and 3.55% (inactive).

`C=CC/C(=N\OS(=O)(=O)O)SC1OC(CO)C(O)C(O)C1O` (stereo unspecified): the growth inhibition in assay [6] is 2.2% (inactive) and 4.75% (inactive); in assay [1] (at 50.0 µM), -30.6% (inactive) and -21.5% (inactive); in assay [2] (at 50.0 µM) it was -0.75% (inactive) and -20.6% (inactive); in assay [3] (at 50.0 µM), 13.4% (inactive) and 7.4% (inactive); in assay [4] (at 50.0 µM) it was -14% (inactive) and -30.2% (inactive); in assay [5] (at 50.0 µM), -14.9% (inactive) and -10.7% (inactive).

In the case of `COc1ccc(C(O)C(NCCO)c2ccc(OC)cc2)cc1` (stereo unspecified), the growth inhibition is 12.8% (inactive) and -7.35% (inactive) in assay [1] (at 50.0 µM); 42.7% (inactive) and -3.7% (inactive) in assay [2] (at 50.0 µM); -37.6% (inactive) and -16.8% (inactive) in assay [3] (at 50.0 µM); -2.25% (inactive) and 0.05% (inactive) in assay [4] (at 50.0 µM); 15.7% (inactive) and -28.1% (inactive) in assay [5] (at 50.0 µM).

For the compound `O=C1C=Cc2ccccc2/C1=C/c1nc(-c2ccccc2)oc1O`, the growth inhibition in assay [1] (setting [7]) is -15% (inactive); in assay [1] (setting [8]), 98% (active); in assay [1] (at 50.0 µM) it was 91.8% (active); in assay [2] (setting [7]), 17% (inactive); in assay [2] (setting [8]), 97% (active); in assay [2] (at 50.0 µM), 49.5% (inactive). Moreover, the growth inhibition in assay [3] (setting [7]) is 2% (inactive); in assay [3] (setting [8]) it was 97% (active); in assay [3] (at 50.0 µM), 86.5% (active); in assay [4] (setting [7]) it was 0% (inactive); in assay [4] (setting [8]), 98% (active); in assay [4] (at 50.0 µM), 92.7% (active). Also, the growth inhibition is 5% (inactive) in assay [5] (setting [7]), 97% (active) in assay [5] (setting [8]) and 90% (active) in assay [5] (at 50.0 µM).

On to `O=C(O)CSc1ccccc1C(=O)O`, for which the growth inhibition in assay [6] is -1.35% (inactive) and -7.9% (inactive); in assay [1] (at 50.0 µM) it was -11.9% (inactive) and -40.9% (inactive); in assay [3] (at 50.0 µM), -27.9% (inactive) and 22.3% (inactive); in assay [4] (at 50.0 µM), 6.15% (inactive) and -33.8% (inactive); in assay [5] (at 50.0 µM), -17.9% (inactive) and -4.25% (inactive).

As for `Oc1ccc(Cc2ccc(Cl)cc2)c(O)c1`, the growth inhibition in assay [1] (setting [7]) is -5% (inactive); in assay [1] (setting [8]), 99% (active); in assay [2] (setting [7]), -1% (inactive); in assay [2] (setting [8]) it was 99% (active); in assay [3] (setting [7]), 0% (inactive); in assay [3] (setting [8]) it was 98% (active). Also, the growth inhibition was -2% (inactive) in assay [4] (setting [7]), 99% (active) in assay [4] (setting [8]), -33% (inactive) in assay [5] (setting [7]) and 98% (active) in assay [5] (setting [8]).

For `CC1CCOS(=O)O1` (stereo unspecified), the growth inhibition was 6.55% (inactive) and -13.5% (inactive) in assay [6]; 19.1% (inactive) and -9.65% (inactive) in assay [2] (at 50.0 µM); 12.1% (inactive) and 11.6% (inactive) in assay [3] (at 50.0 µM); -4.45% (inactive) and 7.7% (inactive) in assay [4] (at 50.0 µM); 18.2% (inactive) and -7% (inactive) in assay [5] (at 50.0 µM).

`C=COC(=O)c1ccccc1C(=O)OCCCC`: the growth inhibition in assay [1] (setting [7]) is -2% (inactive); in assay [1] (setting [8]), 3% (inactive); in assay [2] (setting [7]), 5% (inactive); in assay [2] (setting [8]) it was 37% (inactive); in assay [3] (setting [7]), 7% (inactive); in assay [3] (setting [8]) it was -6% (inactive). Besides, the growth inhibition is 4% (inactive) in assay [4] (setting [7]), 27% (inactive) in assay [4] (setting [8]), 18% (inactive) in assay [5] (setting [7]) and 6% (inactive) in assay [5] (setting [8]).

Turning to `Clc1ccc(/C=N/N=C/c2ccc(Cl)cc2)cc1`, the growth inhibition was -52.5% (inactive) and -17.1% (inactive) in assay [6]; -28.9% (inactive) and -16% (inactive) in assay [1] (at 50.0 µM); -23% (inactive) and -20.1% (inactive) in assay [3] (at 50.0 µM); -33.3% (inactive) and 6.3% (inactive) in assay [4] (at 50.0 µM); -33.5% (inactive) and -18.1% (inactive) in assay [5] (at 50.0 µM).

Consider `COc1cc(NCCCNc2c3ccc(Cl)cc3nc3ccc(OC)cc23)c2ncccc2c1`, for which the growth inhibition is -3.5% (inactive) and 79.2% (active) in assay [6]; -13.9% (inactive) and 24% (inactive) in assay [1] (at 50.0 µM); 8.15% (inactive) and 70% (active) in assay [2] (at 50.0 µM); -18.2% (inactive) and 50.2% (inactive) in assay [4] (at 50.0 µM); -4.6% (inactive) and 85.9% (active) in assay [5] (at 50.0 µM).

Take `NC(C(=O)O)C(O)C(=O)O` (stereo unspecified): the growth inhibition in assay [1] (at 50.0 µM) was 5.85% (inactive) and 8.65% (inactive); in assay [2] (at 50.0 µM), 2.85% (inactive) and -6.75% (inactive); in assay [3] (at 50.0 µM) it was 10.4% (inactive) and -5.6% (inactive); in assay [4] (at 50.0 µM), -5.75% (inactive) and 4.05% (inactive); in assay [5] (at 50.0 µM) it was 0.55% (inactive) and -7.3% (inactive).

Turning to `O=C1CCCCC1C(O)c1ccc([N+](=O)[O-])cc1` (stereo unspecified), the growth inhibition was 0.05% (inactive) and -2.7% (inactive) in assay [6]; 16.1% (inactive) and -5.9% (inactive) in assay [1] (at 50.0 µM); -2.35% (inactive) and -15.2% (inactive) in assay [3] (at 50.0 µM); 5.3% (inactive) and -5.1% (inactive) in assay [4] (at 50.0 µM); 16.1% (inactive) and -6.85% (inactive) in assay [5] (at 50.0 µM).

Turning to `COc1cc(/C=C2\SC(=S)N(/C=C/c3nc4ccccc4[nH]c3=O)C2=O)cc(OC)c1OC`, the growth inhibition in assay [1] (setting [7]) is -10% (inactive); in assay [1] (setting [8]), 45% (inactive); in assay [1] (at 50.0 µM), 14.7% (inactive); in assay [2] (setting [7]) it was -3% (inactive); in assay [2] (setting [8]), 24% (inactive); in assay [2] (at 50.0 µM) it was 63.1% (inactive). Also, the growth inhibition in assay [3] (setting [7]) was -29% (inactive); in assay [3] (setting [8]), 58% (inactive); in assay [3] (at 50.0 µM), 34.5% (inactive); in assay [4] (setting [7]) it was -8% (inactive); in assay [4] (setting [8]), 44% (inactive); in assay [4] (at 50.0 µM) it was -4.8% (inactive). The growth inhibition is 3% (inactive) in assay [5] (setting [7]), 42% (inactive) in assay [5] (setting [8]) and 55.1% (inactive) in assay [5] (at 50.0 µM).
